Sampled rows, rich in hits. Any-hit rate of the full collection: about 3.1%.
FadD28 FP inh – inhibitors of FadD28 bisubstrate probe binding, primary screen, biochemical, fluorescence polarization, single point; inhibition, % at 12.5 µM; 360,000 tested, 0.22% active; in the data active means inhibition above about 8.5%, passing the limit was not always enough
SARS 3CLpro inh – SARS-CoV 3CLpro protease inhibitors, primary screen, biochemical, quenched FRET; inhibition, % at 6 µM; recombinant SARS-CoV 3CLpro, quenched FRET peptide cleavage; 290,000 tested, 0.14% active; in the data active means inhibition above about 12%
GDH-TPI counter – GDH-TPI coupling enzyme inhibitors, primary screen, artefact control for M. tuberculosis FBA inhibitor project, biochemical, absorbance, full deck; GDH-TPI coupled enzyme counterscreen, NADH absorbance; inhibition, % at 4.8 µM; 360,000 tested, 1.2% active; in the data active means inhibition above about 30%;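 further: 0% = DMSO wells and 100% = wells lacking the enzyme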
Mtb BioA inh – M. tuberculosis BioA enzyme inhibitors, primary screen, biochemical, plate reader, single point, HTS | 7,8-diaminopelargonic acid synthase BioA (Mycobacterium tuberculosis) | purified M. tuberculosis BioA enzyme | inhibition, % at 9.99 µM | 360,000 tested, 0.096% active; in the data active means inhibition above about 40%
FBA Mtb inh – Mtb FBA enzyme inhibitors, primary screen, biochemical, fluorescence, strain H37Rv. 360,000 tested, 2.3% active. Fructose-bisphosphate aldolase (Mycobacterium tuberculosis (strain ATCC 25618 / H37Rv)), …. inhibition, % at 1 µM. purified M. tuberculosis FBA, fluorescence read-out. AID 588726, 2011; in the data active means inhibition above about 27%;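 further: 0% = vehicle and 100% = reference inhibitor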
Target sequence (P9WQA3 whole entry, looked up): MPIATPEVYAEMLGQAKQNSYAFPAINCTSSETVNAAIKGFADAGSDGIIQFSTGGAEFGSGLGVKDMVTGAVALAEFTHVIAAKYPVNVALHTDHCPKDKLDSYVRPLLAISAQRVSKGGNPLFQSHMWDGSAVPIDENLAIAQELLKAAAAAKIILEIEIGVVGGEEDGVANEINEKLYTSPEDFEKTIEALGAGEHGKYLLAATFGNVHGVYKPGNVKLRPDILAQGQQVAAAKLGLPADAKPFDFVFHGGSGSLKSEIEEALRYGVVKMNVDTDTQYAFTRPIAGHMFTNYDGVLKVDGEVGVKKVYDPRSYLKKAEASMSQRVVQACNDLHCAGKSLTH
The depositor's hits bear a star; . = no result shown.

SMILES | FadD28 FP inh | SARS 3CLpro inh | GDH-TPI counter | Mtb BioA inh | FBA Mtb inh
Cc1ccc(/C=N/NC(=O)c2ccccn2)s1 | -1 | -1 | 32* | . | 0
COc1ccc(/C=C(/NC(=O)c2ccccc2)c2nc3ccc(Cl)cc3[nH]2)cc1OC | -2 | 1 | 36* | . | 3
O=C(Nc1ccc2c(c1)[C@H]1C[C@H](CC(=O)N3CCOCC3)O[C@@H](CO)[C@H]1O2)C1CCC1 | . | . | . | -3 | .
COc1ccc(C2/C(=C(/O)c3ccc(C)cc3)C(=O)C(=O)N2c2ccccn2)cc1OC (configuration not stated) | 0 | -2 | 32* | -1 | 0
Cc1cc(O)c2c(c1)C(=O)C13C(=C2O)C(=O)[C@H]2[C@@H](O)[C@@H]1[C@H]1[C@H](O)[C@@H]3C(=O)C3=C(O)c4c(O)cc(C)cc4C(=O)C312 (some centres not stated) | -1 | . | 38* | 0 | -18
Cc1ccc(SCc2c(C(=O)N/N=C/c3ccc4c(c3)OCO4)nnn2-c2nonc2N)cc1 | -3 | -2 | 12 | -1 | 0
CCOc1cc(-c2nnc(-c3ccco3)o2)cc(OCC)c1OCC | -4 | -2 | -2 | . | 22
CCNC(=O)C[C@@H]1C=C[C@@H](NC(=O)C2CCC2)[C@H](CO)O1 | . | . | . | 3 | .
CC(=O)Oc1ccc2occ(/C=N/c3cc(=O)[nH]c(=S)[nH]3)c(=O)c2c1 | -3 | 7 | 39* | 1 | -1
COc1cccc(Oc2c(C)oc3c(CN4CCOCC4)c(O)ccc3c2=O)c1 | -2 | . | 23 | 0 | 142*
C[C@@H]1CN([C@H](C)CO)C(=O)c2cccc(NC(=O)c3cnccn3)c2O[C@H]1CN(C)S(=O)(=O)c1cccs1 | . | . | . | 0 | .
O=C(/C=C/Nc1cccc([N+](=O)[O-])c1)c1ccco1 | -1 | -1 | 35* | -1 | -2
CC(C)(C)c1ccc(NC(=O)C(=O)C2C(=O)Nc3ccccc32)cc1 (configuration not stated) | 27* | 0 | -1 | . | 3
C[C@H]1CN([C@@H](C)CO)C(=O)Cc2cc(NC(=O)Cc3cn(C)c4ccccc34)ccc2O[C@@H]1CN(C)Cc1ccncc1 | . | . | . | 0 | .
CCC(=O)Nc1cccc(-c2nnc(-c3cccc(NC(=O)CC)c3)o2)c1 | -3 | -5 | 4 | -1 | 5
CSc1nc2c([nH]1)c(=S)n(C)c(=O)n2C | 0 | . | 34* | 1 | 1
C[C@@H]1CN([C@H](C)CO)C(=O)Cc2cc(NC(=O)Cc3cn(C)c4ccccc34)ccc2O[C@@H]1CN(C)Cc1ccc(Cl)c(Cl)c1 | . | . | . | -6 | .
COc1cc(OC)cc(-c2nnc(SCC(=O)N3CCCC3)o2)c1 | -2 | -5 | -4 | 0 | 118*
Cc1ccc(CNc2nc3ccccc3n2C)o1 | -1 | 4 | 5 | -2 | -1
Cc1ccc(S(=O)(=O)N(C)C)cc1NC(=O)c1cc(-c2ccco2)nc2ccccc12 | -2 | 3 | 10 | -2 | 45*
C[C@H]1CN([C@@H](C)CO)C(=O)c2cc(C#CCN(C)C)cnc2O[C@H]1CN(C)C(=O)c1cccc(F)c1 | . | . | . | -5 | .
CCSc1ccc(C(=O)NCC(=O)O)cc1 | -2 | 3 | -3 | -1 | -1
CCOC(=O)CSc1nc2sc3c(c2c(=O)n1-c1ccc(OC)cc1)CCN(C)C3 | -2 | -1 | 25 | 10 | 2
CCOc1ccc(-c2c(C(=O)N/N=C/c3ccc(C)s3)nnn2-c2nonc2N)cc1 | -5 | 9 | 37* | 0 | -1
CCC(=O)c1ccc(N2CCN(C(=O)c3cccs3)CC2)c(F)c1 | -1 | -1 | 32* | 18 | 2
C[C@@H]1CN([C@H](C)CO)C(=O)Cc2cc(NC(=O)Cn3cnnn3)ccc2O[C@@H]1CN(C)Cc1ccccc1 | . | . | . | -1 | .
CCS(=O)(=O)Nc1ccc(C2=NN(C(=O)c3ccco3)C(c3ccc(Cl)o3)C2)cc1 (configuration not stated) | -1 | . | 50* | 6 | 5
O=C(NN1CCOCC1)c1cc(-c2ccncc2)nc2ccccc12 | -2 | 0 | 4 | . | 0
